From a collection of fitness landscapes (doi:10.1126/science.1257360) come the findings set out here.

In all, about 140,000 sequences were measured (“enrichment ratio after two sorts for PhoP signalling”: median about 0, highest 2% from about 11 on). This is one part of a sample in which the highest values are shown more often than they occur.

B1: PhoQ; a variant is named by its letters at X, in order, P23837 (parent)
chain: MKKLLRLFFPLSLRVRFLLATAAVVLVLSLAYGMVALIGYSVSFDKTTFRLLRGESNLFYTLAKWENNKLHVELPENIDKQSPTMTLIYDENGQLLWAQRDVPWLMKMIQPDWLKSNGFHEIEADVNDTSLLLSGDHSIQQQLQEVREDDDDAEMTHSVAVNVYPATSRMPKLTIVVVDTIPVELKSSYMVWSWFIYVLSANLLLVIPLLWVAAWWSLRPIEALAKEVRELEEHNRELLNPATTRELTSLVRNLNRLLKSERERYDKYRTTLTDLTHSLKTPLXXLQXXLRSLRSEKMSVSDAEPVMLEQISRISQQIGYYLHRASMRGGTLLSRELHPVAPLLDNLTSALNKVYQRKGVNISLDISPEISFVGEQNDFVEVMGNVLDNACKYCLEFVEISARQTDEHLYIVVEDDGPGIPLSKREVIFDRGQRVDTLRPGQGVGLAVAREITEQYEGKIVAGESMLGGARMEVIFGRQHSAPKDE

In the experiment the parent is B1. Put plainly: enrichment ratio after two sorts for PhoP signalling (ratio (wild type AVST 3.29)); higher = more functional. Particulars: with PhoP (E. coli).
Consider SDLA, for which the enrichment ratio is 1.18.
Under VFRG stands at most 0.25; under LTPC, at most 0.25; under YIFI, at most 0.25.
As for AELN, the enrichment ratio was found to be 12.5.
Under AIGN stands 6.31; under AEDK, at most 0.25.
Under AHGN stands at most 0.25; under AECN, 6.19; under AEGN, 12.2.
Then AEWN, with at most 0.25; and AELI, with 30.6.
AELV: the enrichment ratio amounted to 24.4.
Then AEHK, with at most 0.25.
Under AELP stands at most 0.25.
In the case of AVWD, the enrichment ratio is at most 0.25.
For the variant EYSC, the enrichment ratio was at most 0.25.
Take PPHG: the enrichment ratio is at most 0.25.
As for ISCM, the enrichment ratio was determined as 2.52.
As for EMGW, the enrichment ratio is at most 0.25.
Then YGNI, with at most 0.25; and VDAC, with at most 0.25; and QMES, with at most 0.25.
Then CLVG, with at most 0.25.
Take FPHK: the enrichment ratio is at most 0.25.
Then WEIR, with at most 0.25; and MELH, with 6.92; and AENS, with 16.
Under AEYR stands at most 0.25.
Consider AENI, for which the enrichment ratio is at most 0.25.
Then AELL, with 12.1.
On to QELH, for which the enrichment ratio was at most 0.25.
Then AELH, with 11.9; and GSMR, with at most 0.25.
Regarding VMYM, the enrichment ratio is at most 0.25.
Then VVSV, with at most 0.25.
Then RPHF, with at most 0.25.
Under TIAI stands 11.7.
AMAI: the enrichment ratio turned out to be 14.3.
For the variant AKAI, the enrichment ratio is 5.1.
For the variant NMAI, the enrichment ratio is at most 0.25.
Then TIAT, with 10.2.
Then KMAI, with at most 0.25.
Then WIAI, with at most 0.25; and SIAI, with 11.6; and AIAI, with 12.7.
As for TIYY, the enrichment ratio is at most 0.25.
Then SIYY, with at most 0.25; and KYAI, with at most 0.25; and VKNM, with at most 0.25.
Turning to NFFL, the enrichment ratio is at most 0.25.
Under GWNK stands at most 0.25; under RLRM, at most 0.25.
As for RGTH, the enrichment ratio was at most 0.25.
Then YTEG, with at most 0.25.
With YVMY, the enrichment ratio was at most 0.25.
On to DNCH, for which the enrichment ratio was at most 0.25.
Under GTCF stands 1.25; under MCSA, at most 0.25; under FSEL, at most 0.25.
Then ANCS, with 2.95.
Then GNAI, with 7.21.
As to ANAI, the enrichment ratio came to 30.1.
Under EQHH stands at most 0.25.
With MSLT, the enrichment ratio turned out to be 4.06.
Under MSLL stands 13.3; under QPLL, at most 0.25.
Then FQLL, with 5.35; and FCLL, with 10.7; and NRLL, with at most 0.25.
With QFLL, the enrichment ratio is at most 0.25.
Under TSLL stands 14; under KSLL, at most 0.25; under YSLL, 11.4.
Consider FSLL, for which the enrichment ratio is 13.5.
Under NSLL stands 3.55.
Then TRIL, with 5.95; and WDTG, with at most 0.25.
Then RKRR, with at most 0.25.
VQAF: the enrichment ratio is at most 0.25.
Under TDFE stands at most 0.25; under NRKC, at most 0.25.
Consider KMVF, for which the enrichment ratio was at most 0.25.
Under SSLL stands 19.9; under SILL, 1.4.
Then SYLL, with 0.392; and YTGV, with at most 0.25; and STGV, with 13.4.
Then TMGV, with 12.1; and SEGV, with 11.7.
As to QEGV, the enrichment ratio is at most 0.25.
Take TMHV: the enrichment ratio was determined as 0.946.
Under KCGV stands at most 0.25; under KYGV, at most 0.25.
Under SRGV stands at most 0.25; under FHNP, at most 0.25; under WDYS, at most 0.25.
Regarding LVGT, the enrichment ratio was at most 0.25.
Then RDTF, with at most 0.25; and VQAH, with at most 0.25; and PCAG, with at most 0.25.
LCRQ: the enrichment ratio is at most 0.25.
Then YPYC, with at most 0.25.
As to SHQH, the enrichment ratio was at most 0.25.
As to NHQH, the enrichment ratio was at most 0.25.
Under KSQH stands at most 0.25; under TLKH, at most 0.25.
Then THQH, with 23.5.
Under TLQH stands 21.1; under RRNN, at most 0.25; under TVNT, 8.93.
In the case of AHNM, the enrichment ratio was 5.49.
With NMYM, the enrichment ratio was at most 0.25.
Then TQPV, with at most 0.25.
In the case of MGLT, the enrichment ratio amounted to 5.67.
On to MGKR, for which the enrichment ratio was at most 0.25.
Under MGNL stands at most 0.25.
With TGAN, the enrichment ratio is 2.47.
As to MGAN, the enrichment ratio is 12.6.
Under MGWN stands 18.9; under MGAQ, 18.9.
With MKAQ, the enrichment ratio is at most 0.25.
Under MGAT stands 18.8; under MGDN, at most 0.25.
Under MGNT stands at most 0.25; under QRAQ, at most 0.25; under REVQ, at most 0.25.
Consider RQWC, for which the enrichment ratio is at most 0.25.
Under SLFD stands at most 0.25; under VERW, at most 0.25.
Then LTMP, with at most 0.25.
VRTD: the enrichment ratio is at most 0.25.
In the case of TDMT, the enrichment ratio was 10.8.
QVFF: the enrichment ratio was at most 0.25.
Then MTFN, with 16.9; and TGFN, with at most 0.25; and MGAG, with 1.81.
As to YTFN, the enrichment ratio is at most 0.25.
Under MGFN stands 11.6.
With MGCS, the enrichment ratio was 6.13.
For MIFN, the enrichment ratio amounted to 11.
On to MGAI, for which the enrichment ratio came to 16.1.
Under MKFN stands at most 0.25; under QLDR, at most 0.25.
Then GINV, with at most 0.25.
Under SIAD stands 7.06; under YITI, at most 0.25.
In the case of YTPA, the enrichment ratio is at most 0.25.
In the case of PENS, the enrichment ratio is at most 0.25.
Turning to SNDM, the enrichment ratio is at most 0.25.
Then FTCV, with 0.528; and YECK, with at most 0.25.
With FTCC, the enrichment ratio is at most 0.25.
Under YECI stands 0.32.
Under YECS stands 14.8; under FTCQ, 7.15.
In the case of YEES, the enrichment ratio is at most 0.25.
For the variant YECH, the enrichment ratio amounted to 6.45.
